Source: the supplement of paper PMC11482750
± gives the standard deviation of the averaged measurements.

Compound: CCCCCC(C)=O [2-heptanone]
Test: control-subtracted net OSN firing rate; higher = stronger neuronal activation
Details: odorant dilution (vol/vol): 1/100
Protocol: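 Single sensillum recordings from olfactory sensory neurons. The neurons sit in the maxillary palp or antennal sensilla of D. melanogaster (wild type, mutants, or at1 empty-neuron lines expressing Or42a homologs or the A181D S307P mutant) and of four Scaptomyza species. Each odorant was given as a 1 s pulse from 20 µl loaded on filter paper at 1:100 vol/vol, diluted in mineral oil (γ-hexalactone in DMSO). Spikes were counted in a 0.5 s window starting 0.2 s after onset, background was subtracted, the count was doubled, and the mean solvent-control response was subtracted.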

Target | control-subtracted net OSN firing rate
S. pallida pb1b-like | -9 ± 13 spikes/s
S. flava pb2a-like | 7.33 ± 3.7 spikes/s
S. pallida pb1a-like | 95.7 ± 29 spikes/s
S. flava pb2b-like | -1 ± 14 spikes/s
S. pallida pb3a-like | 115 ± 19 spikes/s
S. montana pb3b-like | -2 ± 6.5 spikes/s
S. hsui pb2a-like | 8.67 ± 6.3 spikes/s
S. montana pb1b-like | -12.3 ± 22 spikes/s
S. hsui pb3a-like | 148 ± 31 spikes/s
S. pallida pb2a-like | 7.67 ± 6.6 spikes/s
Canton-S (D. melanogaster) pb1a | 161 ± 48 spikes/s
Canton-S (D. melanogaster) pb3a | 5.67 ± 5.5 spikes/s
S. montana pb1a-like | 64.7 ± 19 spikes/s
S. flava pb1b-like | -22 ± 27 spikes/s
S. montana pb3a-like | 97.3 ± 25 spikes/s
Canton-S (D. melanogaster) pb3b | 16.3 ± 24 spikes/s
Canton-S (D. melanogaster) pb1b | -10 ± 9.1 spikes/s
S. pallida pb2b-like | 26.3 ± 7.8 spikes/s
S. pallida pb3b-like | -7.67 ± 13 spikes/s
S. montana pb2b-like | 8 ± 10 spikes/s
S. flava pb3a-like | 133 ± 40 spikes/s
S. hsui pb1a-like | 136 ± 22 spikes/s
S. montana pb2a-like | 7 ± 13 spikes/s
Canton-S (D. melanogaster) pb2a | 3.71 ± 7.3 spikes/s
S. hsui pb1b-like | -8.33 ± 8 spikes/s
S. flava pb1a-like | 104 ± 19 spikes/s
S. hsui pb3b-like | -6.67 ± 5.9 spikes/s
S. flava pb3b-like | -8.67 ± 26 spikes/s
S. hsui pb2b-like | 8.67 ± 16 spikes/s
Canton-S (D. melanogaster) pb2b | 0.286 ± 11 spikes/s
